Laboratory results: PubChem BioAssay AID1159580 (chemical genetic matrix, 2015)
In all, about 5,500 compounds went through this assay and about 2,000 (36%) were called active. Another 18% or so got no clear call; they are omitted. This is one part of the list. A number with no mark means an inactive call. No stated cut-off is given here; in the data, active means normalized growth mostly below about 0.91 (no sharp cut-off); inconclusive means no clear call, values can overlap the other calls; inactive means mostly above about 0.92.

Assay: chemical genetic growth profiling, strain panel (AID 1159580);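 further: tested at 20 µM; growth read once vehicle control cultures reached saturation at 30 °C; 1 = growth at the plate median or of vehicle wells; lower values mean less growth of the strain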
Conditions: S. cerevisiae deletion strains, growth OD

Compound: CC(C)(CCC(C)(C)N1C(=O)c2cccc3cccc(c23)C1=O)N1C(=O)c2cccc3cccc(c23)C1=O
- normalized growth (locus YAR019C, strain CDC15, hits give low values): 0.0987 (active)
- normalized growth (locus YBL105C, strain PKC1, hits give low values): 0.0855 (active)
- normalized growth (locus YBR135W, strain CKS1, hits give low values): 0.0899 (active)
- normalized growth (locus YBR136W, strain MEC1, hits give low values): 0.107 (active)
- normalized growth (locus YBR160W, strain CDC28, hits give low values): 0.0904 (active)
- normalized growth (locus YDL017W, strain CDC7, hits give low values): 0.0866 (active)
- normalized growth (locus YDL028C, strain MPS1, hits give low values): 0.0947 (active)
- normalized growth (locus YDL101C, strain DUN1, hits give low values): 0.628 (active)
- normalized growth (locus YDL108W, strain KIN28, hits give low values): 0.13 (active)
- normalized growth (locus YDL132W, strain cdc53, hits give low values): 0.971
- normalized growth (locus YDL214C, strain PRR2, hits give low values): 0.0867 (active)
- normalized growth (locus YDR052C, strain DBF4, hits give low values): 0.308 (active)
- normalized growth (locus YDR054C, strain cdc34, hits give low values): 0.227 (active)
- normalized growth (locus YDR226W, strain ADK1, hits give low values): 0.509 (active)
- normalized growth (locus YDR477W, strain SNF1, hits give low values): 0.0979 (active)
- normalized growth (locus YER123W, strain YCK3, hits give low values): 0.103 (active)
- normalized growth (locus YER133W, strain GLC7, hits give low values): 0.0935 (active)
- normalized growth (locus YFL029C, strain CAK1, hits give low values): 0.0982 (active)
- normalized growth (locus YFR003C, strain YPI1, hits give low values): 0.0904 (active)
- normalized growth (locus YFR019W, strain FAB1, hits give low values): 0.0894 (active)
- normalized growth (locus YGR040W, strain KSS1, hits give low values): 0.1 (active)
- normalized growth (locus YGR052W, strain FMP48, hits give low values): 0.133 (active)
- normalized growth (locus YGR092W, strain DBF2, hits give low values): 0.098 (active)
- normalized growth (locus YHR030C, strain SLT2, hits give low values): 0.0982 (active)
- normalized growth (locus YHR079C, strain IRE1, hits give low values): 0.116 (active)
- normalized growth (locus YHR082C, strain KSP1, hits give low values): 0.129 (active)
- normalized growth (locus YHR205W, strain SCH9, hits give low values): 0.213 (active)
- normalized growth (locus YIL147C, strain SLN1, hits give low values): 0.0853 (active)
- normalized growth (locus YJL095W, strain BCK1, hits give low values): 0.128 (active)
- normalized growth (locus YJL128C, strain PBS2, hits give low values): 0.472 (active)
- normalized growth (locus YJL157C, strain FAR1, hits give low values): 0.0837 (active)
- normalized growth (locus YJR016C, strain ILV3, hits give low values): 0.976
- normalized growth (locus YJR066W, strain TOR1 (second series), hits give low values): 0.12 (active)
- normalized growth (locus YJR066W, strain TOR1, hits give low values): 0.123 (active)
- normalized growth (locus YKL048C, strain ELM1, hits give low values): 0.104 (active)
- normalized growth (locus YKL067W, strain YNK1, hits give low values): 0.0909 (active)
- normalized growth (locus YKL101W, strain HSL1, hits give low values): 0.099 (active)
- normalized growth (locus YKL193C, strain SDS22, hits give low values): 0.0977 (active)
- normalized growth (locus YKL203C, strain TOR2, hits give low values): 0.116 (active)
- normalized growth (locus YLR113W, strain HOG1, hits give low values): 0.166 (active)
- normalized growth (locus YLR133W, strain CKI1, hits give low values): 0.0889 (active)
- normalized growth (locus YLR403W, strain SFP1, hits give low values): 0.0154 (active)
- normalized growth (locus YML070W, strain DAK1, hits give low values): 0.0999 (active)
- normalized growth (locus YMR001C, strain CDC5, hits give low values): 0.0878 (active)
- normalized growth (locus YMR205C, strain PFK2 (second series), hits give low values): 0.0998 (active)
- normalized growth (locus YMR277W, strain FCP1, hits give low values): 0.104 (active)
- normalized growth (locus YNL006W, strain LST8, hits give low values): 0.0921 (active)
- normalized growth (locus YNL020C, strain ARK1, hits give low values): 0.0878 (active)
- normalized growth (locus YNL161W, strain CBK1, hits give low values): 0.0843 (active)
- normalized growth (locus YNL183C, strain NPR1, hits give low values): 0.13 (active)
- normalized growth (locus YNL207W, strain RIO2, hits give low values): 0.508 (active)
- normalized growth (locus YNL222W, strain SSU72, hits give low values): 0.095 (active)
- normalized growth (locus YNL307C, strain MCK1 (second series), hits give low values): 0.0953 (active)
- normalized growth (locus YOL078W, strain AVO1, hits give low values): 0.093 (active)
- normalized growth (locus YOL136C, strain PFK27, hits give low values): 0.0923 (active)
- normalized growth (locus YOR061W, strain CKA2, hits give low values): 0.1 (active)
- normalized growth (locus YOR119C, strain RIO1, hits give low values): 0.118 (active)
- normalized growth (locus YOR231W, strain MKK1, hits give low values): 0.13 (active)
- normalized growth (locus YOR329C, strain SCD5, hits give low values): 0.0829 (active)
- normalized growth (locus YPL031C, strain PHO85, hits give low values): 0.0976 (active)
- normalized growth (locus YPL153C, strain RAD53, hits give low values): 0.101 (active)
- normalized growth (locus YPL204W, strain HRR25, hits give low values): 0.0987 (active)
- normalized growth (locus YPL209C, strain IPL1, hits give low values): 0.0859 (active)
- normalized growth (locus YPL256C, strain CLN2, hits give low values): 0.134 (active)
- normalized growth (locus YPR025C, strain CCL1, hits give low values): 0.0843 (active)
- normalized growth (locus YPR111W, strain DBF20, hits give low values): 0.92
- normalized growth (strain NNK1, hits give low values): 0.0956 (active)
- normalized growth (strain TSCII, hits give low values): 0.0989 (active)

Compound: C[N+](C)(CCCCCC[N+](C)(C)CCCN1C(=O)c2cccc3cccc(c23)C1=O)CCCN1C(=O)c2cccc3cccc(c23)C1=O
- normalized growth (locus YAL040C, strain CLN3, hits give low values): 0.984
- normalized growth (locus YCL061C, strain MRC1 (second series), hits give low values): 1
- normalized growth (locus YDR150W, strain NUM1, hits give low values): 1
- normalized growth (locus YDR363W, strain ESC2, hits give low values): 0.986
- normalized growth (locus YER002W, strain NOP16, hits give low values): 1.01
- normalized growth (locus YGR229C, strain SMI1, hits give low values): 1
- normalized growth (locus YMR307W, strain GAS1, hits give low values): 0.981
- normalized growth (locus YNL128W, strain TEP1, hits give low values): 0.995
- normalized growth (locus YNL153C, strain GIM3, hits give low values): 0.955
- normalized growth (locus YNL175C, strain NOP13, hits give low values): 1.01
- normalized growth (locus YNL197C, strain WHI3, hits give low values): 1.01
- normalized growth (locus YNL224C, strain SQS1, hits give low values): 1
- normalized growth (locus YOR083W, strain WHI5 (second series), hits give low values): 1.01
- normalized growth (locus YPL055C, strain LGE1, hits give low values): 0.963
- normalized growth (locus YPL241C, strain CIN2, hits give low values): 0.99
